# Hits are enriched below; roughly 6.8% of the tested compounds scored in any of these assays.
# Pf Dd2 growth: P. falciparum Dd2 growth inhibitors, primary screen, SYBR Green fluorescence, single dose replicates. activity change, % at 10 µM. 94,000 compounds, 2.3% hits. AID 1159554, 2015. 72 h; stronger effect = lower value; in the data active = activity change below about -80%
# C diff HTS: C. difficile growth inhibitors, primary screen, HTS; growth activity, negative = inhibition, % at 16 µg/mL (by protocol); 86,000 compounds, 0.25% hits; Clostridium difficile clinical isolate growth, OD600, 24 h; stronger effect = lower value; AID 1259249, 2017;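 active = mean growth activity at or below -80% and every replicate also at or below -80%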;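 note: 0% = DMSO wells and -100% = levofloxacin 16 µg/mL wells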
# T cruzi growth-1: T. cruzi intracellular proliferation inhibitors, primary screen, cell-based, beta-gal Tulahuen parasites, NIH3T3 host, luminescence; AID 624255, 2012; 77,000 compounds, 5.9% hits; inhibition, % at 8.34 µM; T. cruzi beta-gal in NIH3T3, GalScreen luminescence, 90 h;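 active = mean inhibition above about 93%, with at least 55% of replicates each passing it, limit read from the data, passing the limit was not always enough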
# T cruzi growth-2: T. cruzi intracellular proliferation inhibitors, confirmation, cell-based, NIH3T3 host, beta-gal parasite, luminescence, cherry-pick; shares compounds with T cruzi growth-1; T. cruzi beta-gal in NIH3T3, GalScreen luminescence, 90 h; inhibition, % at 8.35 µM; 5,600 compounds, 72% hits; AID 651739, 2012;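 active = mean replicate inhibition above about 95% and at least 55% of replicates individually reaching it, limit read from the data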
# T cruzi growth-3: inhibitors of intracellular T. cruzi replication, confirmation, NIH3T3 host cells, beta-gal parasites, cherry-pick, set 2; shares compounds with T cruzi growth-1; T. cruzi beta-gal in NIH3T3, GalScreen luminescence, 90 h; inhibition, % at 2.09 µM; 5,600 compounds, 21% hits;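 active = mean inhibition above about 95%, with at least 55% of replicates also reaching it, limit read from the data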;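 note: plate controls were neutral control median for no effect and positive control median for full effect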
# 3T3 cytotox: cytotoxicity in mouse NIH/3T3 fibroblasts, confirmation, cytotoxicity control for T. cruzi proliferation inhibitor project, cell-based, cherry-pick, single point; NIH/3T3 viability, CellTiter-Glo ATP luminescence, 90 h; 5,600 compounds, 14% hits; AID 651742, 2012; cytotoxicity (signal decrease), % at 8.35 µM; shares compounds with T cruzi growth-1;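 active = mean signal decrease across replicates above about 35% based on untreated-well scatter, with enough replicates individually passing, limit read from the data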;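 note: 0% = median of neutral control wells and 100% = median of positive control wells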
# 3T3 cytotox 2: NIH/3T3 fibroblast cytotoxicity, confirmation, cytotoxicity control, cell-based, cherry-pick, single point, set 2 | shares compounds with T cruzi growth-1 | NIH/3T3 viability, CellTiter-Glo ATP luminescence, 90 h | 5,600 compounds, 56% hits | AID 651744, 2012 | inhibition, % at 24.9 µM;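 active = mean loss of cell viability signal at or above a set limit, and enough replicates individually reaching it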;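 note: 0% = median of neutral control wells and 100% = median of positive control wells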
# Numbers without * were called inactive; ? = inconclusive; · = not tested or not shown.
SMILES,Pf Dd2 growth,C diff HTS,T cruzi growth-1,T cruzi growth-2,T cruzi growth-3,3T3 cytotox,3T3 cytotox 2
CC(C)CC#Cc1ccc2c(c1)O[C@H](CN(C)C(=O)Nc1ccccc1F)[C@@H](C)CN([C@H](C)CO)S2(=O)=O,-49,-8,92*,107*,39,11,68*
COc1ccc(NC(=O)Nc2ccc3c(c2)C(=O)N([C@@H](C)CO)C[C@H](C)[C@H](CN(C)C(=O)Nc2ccc4c(c2)OCO4)OCCCC[C@H](C)O3)cc1,-25,3,?,108*,42,7,-12
C[C@H](CO)N1C[C@H](C)[C@H](CN(C)S(=O)(=O)c2ccccc2)OCCCC[C@H](C)Oc2ccc(NC(=O)Nc3cccc4ccccc34)cc2C1=O,-45,-2,90,·,·,·,·
C[C@@H]1CCCCO[C@H](CN(C)C(=O)Nc2ccc(F)cc2)[C@@H](C)CN([C@H](C)CO)C(=O)c2cc(NS(=O)(=O)c3cn(C)cn3)ccc2O1,-8,3,-28,·,·,·,·
Cc1ccccc1S(=O)(=O)N1CC[C@@H]2[C@@H](CO)N(C)c3ccc(Br)cc3[C@@H]21,-17,3,?,100*,35,-2,106*
